# Measurements reported in paper PMC11006913.
# Changes are numbered by the printed parent chain.
# Tests used:
# Experiment in all cases: PBM; 200 nM protein, PBS
# Conditions in all cases: dsDNA, one strand shown
# [1] = biological target: PRRX1 (Homo sapiens, UniProt P54821 80-166, F113S)
# [2] = biological target: PRRX1 (Homo sapiens, UniProt P54821 80-166)
# [3] = biological target: T1, SIX6 (Homo sapiens, UniProt O95475 114-200, L167M)
# T1 sequence: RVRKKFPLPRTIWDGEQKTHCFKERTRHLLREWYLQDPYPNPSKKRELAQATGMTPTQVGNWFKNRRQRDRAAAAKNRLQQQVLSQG
# [4] = biological target: T2, SIX6 (Homo sapiens, UniProt O95475 114-200, L167V)
# T2 sequence: T1 sequence with M54V
# [5] = biological target: T3, SIX6 (Homo sapiens, UniProt O95475 114-200)
# T3 sequence: T1 sequence with M54L
# [6] = biological target: T4, SIX6 (Homo sapiens, UniProt O95475 114-200, T165I)
# T4 sequence: T1 sequence with T52I, M54L
# [7] = biological target: T5, SIX6 (Homo sapiens, UniProt O95475 114-200, T165P)
# T5 sequence: T1 sequence with T52P, M54L
# [8] = biological target: T6, VENTX (Homo sapiens, UniProt O95231 78-163, Y115F)
# T6 sequence: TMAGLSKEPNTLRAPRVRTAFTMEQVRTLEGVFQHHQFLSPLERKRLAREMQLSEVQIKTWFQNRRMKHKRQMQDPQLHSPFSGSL
# [9] = biological target: T7, PAX4 (Homo sapiens, UniProt O43316 9-242)
# T7 sequence: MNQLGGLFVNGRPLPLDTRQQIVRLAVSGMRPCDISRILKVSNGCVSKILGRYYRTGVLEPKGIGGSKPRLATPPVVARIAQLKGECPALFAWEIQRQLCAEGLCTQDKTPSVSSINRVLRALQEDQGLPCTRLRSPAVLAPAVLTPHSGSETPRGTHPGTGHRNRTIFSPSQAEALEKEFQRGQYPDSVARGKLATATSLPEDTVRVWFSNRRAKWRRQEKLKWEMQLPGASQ
# [10] = biological target: PITX2 (Homo sapiens, UniProt Q99697 72-157)
# [11] = biological target: T8, PAX4 (Homo sapiens, UniProt O43316 9-242, F177V)
# T8 sequence: T7 sequence with F169V
# [12] = biological target: T9, PAX4 (Homo sapiens, UniProt O43316 9-242, F177Y)
# T9 sequence: T7 sequence with F169Y
# [13] = biological target: T10, PAX4 (Homo sapiens, UniProt O43316 9-242, R227W)
# T10 sequence: T7 sequence with R219W
# Chain of PRRX1 (Homo sapiens, UniProt P54821 80-166) (P54821 80-166): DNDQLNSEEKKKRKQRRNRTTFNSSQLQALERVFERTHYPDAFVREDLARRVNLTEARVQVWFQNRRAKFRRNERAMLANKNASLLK
# Chain of PRRX1 (Homo sapiens, UniProt P54821 80-166, F113S) (P54821 80-166 F113S): as the sequence (P54821 80-166) above, with F34S counted along it
sequence,measurement,setting,value
GCGCCAGA,binding signal,[1],"9.32 upbm affinity estimate (log intensity, higher = more binding, comparable within an allelic series)"
same,binding signal,[2],"9.56 upbm affinity estimate (log intensity, higher = more binding, comparable within an allelic series)"
CCCAACGC,binding signal,[1],"9.62 upbm affinity estimate (log intensity, higher = more binding, comparable within an allelic series)"
same,binding signal,[2],"9.3 upbm affinity estimate (log intensity, higher = more binding, comparable within an allelic series)"
AATTCAGG,binding signal,[1],"9.89 upbm affinity estimate (log intensity, higher = more binding, comparable within an allelic series)"
same,binding signal,[2],"11.3 upbm affinity estimate (log intensity, higher = more binding, comparable within an allelic series)"
AATAGGGT,binding signal,[1],"10.2 upbm affinity estimate (log intensity, higher = more binding, comparable within an allelic series)"
same,binding signal,[2],"11.5 upbm affinity estimate (log intensity, higher = more binding, comparable within an allelic series)"
AGCACCCT,binding signal,[1],"9.32 upbm affinity estimate (log intensity, higher = more binding, comparable within an allelic series)"
same,binding signal,[2],"9.38 upbm affinity estimate (log intensity, higher = more binding, comparable within an allelic series)"
AGGTTTAA,binding signal,[1],"10.1 upbm affinity estimate (log intensity, higher = more binding, comparable within an allelic series)"
same,binding signal,[2],"11.4 upbm affinity estimate (log intensity, higher = more binding, comparable within an allelic series)"
CGGACGAC,binding signal,[1],"9.43 upbm affinity estimate (log intensity, higher = more binding, comparable within an allelic series)"
same,binding signal,[2],"9.26 upbm affinity estimate (log intensity, higher = more binding, comparable within an allelic series)"
GCTGGACC,binding signal,[1],"9.41 upbm affinity estimate (log intensity, higher = more binding, comparable within an allelic series)"
same,binding signal,[2],"9.43 upbm affinity estimate (log intensity, higher = more binding, comparable within an allelic series)"
CCATGACG,binding signal,[1],"9.32 upbm affinity estimate (log intensity, higher = more binding, comparable within an allelic series)"
same,binding signal,[2],"9.37 upbm affinity estimate (log intensity, higher = more binding, comparable within an allelic series)"
TTAACAAA,binding signal,[1],"10.5 upbm affinity estimate (log intensity, higher = more binding, comparable within an allelic series)"
same,binding signal,[2],"12.4 upbm affinity estimate (log intensity, higher = more binding, comparable within an allelic series)"
GCTCCAGA,binding signal,[1],"9.35 upbm affinity estimate (log intensity, higher = more binding, comparable within an allelic series)"
same,binding signal,[2],"9.02 upbm affinity estimate (log intensity, higher = more binding, comparable within an allelic series)"
ATCAATTC,binding signal,[1],"10.1 upbm affinity estimate (log intensity, higher = more binding, comparable within an allelic series)"
same,binding signal,[2],"11.9 upbm affinity estimate (log intensity, higher = more binding, comparable within an allelic series)"
CGCGGGAC,binding signal,[1],"9.43 upbm affinity estimate (log intensity, higher = more binding, comparable within an allelic series)"
same,binding signal,[2],"9.4 upbm affinity estimate (log intensity, higher = more binding, comparable within an allelic series)"
CTCCGTAC,binding signal,[1],"9.47 upbm affinity estimate (log intensity, higher = more binding, comparable within an allelic series)"
same,binding signal,[2],"9.24 upbm affinity estimate (log intensity, higher = more binding, comparable within an allelic series)"
GCGGTTCC,binding signal,[1],"9.66 upbm affinity estimate (log intensity, higher = more binding, comparable within an allelic series)"
same,binding signal,[2],"9.31 upbm affinity estimate (log intensity, higher = more binding, comparable within an allelic series)"
GCTCTTCC,binding signal,[1],"9.47 upbm affinity estimate (log intensity, higher = more binding, comparable within an allelic series)"
same,binding signal,[2],"9.1 upbm affinity estimate (log intensity, higher = more binding, comparable within an allelic series)"
AGGTTCGC,binding signal,[1],"9.34 upbm affinity estimate (log intensity, higher = more binding, comparable within an allelic series)"
same,binding signal,[2],"9.02 upbm affinity estimate (log intensity, higher = more binding, comparable within an allelic series)"
GACGACGC,binding signal,[1],"9.47 upbm affinity estimate (log intensity, higher = more binding, comparable within an allelic series)"
same,binding signal,[2],"9.16 upbm affinity estimate (log intensity, higher = more binding, comparable within an allelic series)"
CCAGGGAG,binding signal,[1],"9.19 upbm affinity estimate (log intensity, higher = more binding, comparable within an allelic series)"
same,binding signal,[2],"8.8 upbm affinity estimate (log intensity, higher = more binding, comparable within an allelic series)"
AGGAGAGC,binding signal,[1],"9.35 upbm affinity estimate (log intensity, higher = more binding, comparable within an allelic series)"
same,binding signal,[2],"9.36 upbm affinity estimate (log intensity, higher = more binding, comparable within an allelic series)"
GAGGCTGC,binding signal,[1],"9.31 upbm affinity estimate (log intensity, higher = more binding, comparable within an allelic series)"
same,binding signal,[2],"9.36 upbm affinity estimate (log intensity, higher = more binding, comparable within an allelic series)"
TCGTAACA,binding signal,[1],"10.2 upbm affinity estimate (log intensity, higher = more binding, comparable within an allelic series)"
same,binding signal,[2],"11.3 upbm affinity estimate (log intensity, higher = more binding, comparable within an allelic series)"
CAAATGAG,binding signal,[1],"10.1 upbm affinity estimate (log intensity, higher = more binding, comparable within an allelic series)"
same,binding signal,[2],"11.5 upbm affinity estimate (log intensity, higher = more binding, comparable within an allelic series)"
GCACGTCC,binding signal,[1],"9.49 upbm affinity estimate (log intensity, higher = more binding, comparable within an allelic series)"
same,binding signal,[2],"9.27 upbm affinity estimate (log intensity, higher = more binding, comparable within an allelic series)"
CCGACCCC,binding signal,[1],"9.1 upbm affinity estimate (log intensity, higher = more binding, comparable within an allelic series)"
same,binding signal,[2],"9.36 upbm affinity estimate (log intensity, higher = more binding, comparable within an allelic series)"
GGACAACC,binding signal,[1],"9.36 upbm affinity estimate (log intensity, higher = more binding, comparable within an allelic series)"
same,binding signal,[2],"9.23 upbm affinity estimate (log intensity, higher = more binding, comparable within an allelic series)"
GACTCTAA,binding signal,[1],"10.1 upbm affinity estimate (log intensity, higher = more binding, comparable within an allelic series)"
same,binding signal,[2],"11.1 upbm affinity estimate (log intensity, higher = more binding, comparable within an allelic series)"
CGCTCCAC,binding signal,[1],"9.44 upbm affinity estimate (log intensity, higher = more binding, comparable within an allelic series)"
same,binding signal,[2],"9.3 upbm affinity estimate (log intensity, higher = more binding, comparable within an allelic series)"
ACGTCGCC,binding signal,[1],"9.31 upbm affinity estimate (log intensity, higher = more binding, comparable within an allelic series)"
same,binding signal,[2],"9.36 upbm affinity estimate (log intensity, higher = more binding, comparable within an allelic series)"
ACTTTATG,binding signal,[1],"10 upbm affinity estimate (log intensity, higher = more binding, comparable within an allelic series)"
same,binding signal,[2],"10.9 upbm affinity estimate (log intensity, higher = more binding, comparable within an allelic series)"
GAACAGCC,binding signal,[1],"9.48 upbm affinity estimate (log intensity, higher = more binding, comparable within an allelic series)"
same,binding signal,[2],"9.53 upbm affinity estimate (log intensity, higher = more binding, comparable within an allelic series)"
GACGTTGC,binding signal,[1],"9.46 upbm affinity estimate (log intensity, higher = more binding, comparable within an allelic series)"
same,binding signal,[2],"9.38 upbm affinity estimate (log intensity, higher = more binding, comparable within an allelic series)"
GCGATACC,binding signal,[3],"10.3 upbm affinity estimate (log intensity, higher = more binding, comparable within an allelic series)"
AACGATAC,binding signal,[4],"10.9 upbm affinity estimate (log intensity, higher = more binding, comparable within an allelic series)"
CATATCAC,binding signal,[4],"10.9 upbm affinity estimate (log intensity, higher = more binding, comparable within an allelic series)"
CATAACAC,binding signal,[5],"10.1 upbm affinity estimate (log intensity, higher = more binding, comparable within an allelic series)"
same,binding signal,[6],"10.1 upbm affinity estimate (log intensity, higher = more binding, comparable within an allelic series)"
CCCGATAC,binding signal,[7],"9.17 upbm affinity estimate (log intensity, higher = more binding, comparable within an allelic series)"
AGGGGATC,binding signal,[7],"9.22 upbm affinity estimate (log intensity, higher = more binding, comparable within an allelic series)"
CCGATTTA,binding signal,[8],"9.97 upbm affinity estimate (log intensity, higher = more binding, comparable within an allelic series)"
TCTGATCA,binding signal,[9],"10.5 upbm affinity estimate (log intensity, higher = more binding, comparable within an allelic series)"
same,binding signal,[10],"9.44 upbm affinity estimate (log intensity, higher = more binding, comparable within an allelic series)"
same,binding signal,[11],"9.89 upbm affinity estimate (log intensity, higher = more binding, comparable within an allelic series)"
same,binding signal,[12],"9.94 upbm affinity estimate (log intensity, higher = more binding, comparable within an allelic series)"
same,binding signal,[13],"9.94 upbm affinity estimate (log intensity, higher = more binding, comparable within an allelic series)"
ACGATCCG,binding signal,[7],"9.21 upbm affinity estimate (log intensity, higher = more binding, comparable within an allelic series)"
same,binding signal,[3],"9.98 upbm affinity estimate (log intensity, higher = more binding, comparable within an allelic series)"
CCGTATCC,binding signal,[7],"9.24 upbm affinity estimate (log intensity, higher = more binding, comparable within an allelic series)"
CGATACCG,binding signal,[7],"9.14 upbm affinity estimate (log intensity, higher = more binding, comparable within an allelic series)"
